The values below come from PubChem BioAssay AID1662 (Broad Institute, 2009).

Structures are written as SMILES. In all, about 300,000 compounds went through this assay and about 4,000 (1.3%) were called active.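 Rule for the calls: active = mean replicate score, as percent of positive control median, at least 50; inconclusive = mean below 50 but one replicate at or above 50; inactive = mean and every replicate below 50.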 The entries come from a sample that favours actives as a whole.

Usually inhibition stands for the relative decrease from the control value, in per cent.

A short description of the assay: S. pyogenes SKKanGAS growth inhibitors in kanamycin, primary screen, streptokinase expression inhibitor project, SKKanGAS strain, BacTiter-Glo luminescence (AID 1662).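 Note: strain carries kanamycin resistance gene driven by streptokinase promoter and grows in 40 µg/ml kanamycin; loss of luminescence reflects streptokinase promoter inhibition or plain growth inhibition; 0% = median of DMSO wells and 100% = positive control at its reference dose.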 Conditions: 6 h, at 7.5 µM, stronger effect = higher value.
For the compound `COc1ccc(CC(=O)NCC(=O)N/N=C/c2cc(Br)ccc2OC)cc1`, the inhibition is 4.99% (inactive). To `COc1cc(NS(=O)(=O)c2ccc(N=Cc3c(C)[nH]n(-c4ccccc4)c3=O)cc2)nc(OC)n1` belongs 7.41% (inactive); to `CC(=O)NC(=S)NNC(=O)c1ccc(Br)cc1`, 79% (active). The value for `CCc1nnc(NC(=O)c2sc3nc(C)cc(COC)c3c2N)s1` was 8.09% (inactive). To `Cc1ccc(S(=O)(=O)Nc2nc(C)cc(N/N=C/c3ccc(O)cc3)n2)cc1` belongs -2.8% (inactive); to `CN(c1ccccc1)S(=O)(=O)c1ccc(Cl)c(C(=O)NCCc2c[nH]c3ccccc23)c1`, 4.79% (inactive); to `CCOCC(=O)Nc1ncc(S(=O)(=O)c2ccc([N+](=O)[O-])cc2)s1`, -0.334% (inactive). Take `CCCCCC(O)(CCN1CCCCC1)c1ccccc1` (stereo not drawn): the inhibition is -0.734% (inactive). For `COc1cc(C)c(S(=O)(=O)N2CCOCC2)c(C)c1C`, the inhibition is 0.811% (inactive). To `Clc1ccc(Nc2nc(-c3cccs3)cs2)nc1` belongs 64.4% (active); to `Cc1ccc(-n2[nH]c(C)c(/C=N/N3C(=O)c4cccc5cccc(c45)C3=O)c2=O)cc1`, 8.48% (inactive).

For `Cc1cccc(C(=O)NCCCN(C)CCCNC(=O)c2cccc(C)c2)c1`, the inhibition is -2.44% (inactive). To `CCOC(=O)CC(NC(=O)C1c2ccccc2Oc2ccccc21)c1ccc(C)cc1` (stereo not drawn) belongs 5.34% (inactive). For `O=[N+]([O-])/C=C/c1ccc2c(ccn2Cc2ccccc2)c1`, the inhibition is 81% (active). In the case of `COc1ccc(-n2cc(-c3ccccc3)c3c(=S)nc[nH]c32)cc1`, the inhibition is 54.1% (active). The value for `CCOc1cc(N2CCOCC2)c(OCC)cc1NC(=O)c1ccc(C)s1` was -3.59% (inactive); that for `O=C(CSc1ccc(-c2ccc(Br)cc2)nn1)NCC1CCCO1` (stereo not drawn) was -6.3% (inactive). The value for `O=C(/C=C/c1cccc([N+](=O)[O-])c1)N1CCN(Cc2ccccc2)CC1` was 2.48% (inactive); that for `COc1ccccc1CNC(=O)CSc1nc(=O)n(Cc2ccncc2)c2c1CCC2` was 49.6% (active).

Consider `Cc1cc(C(F)(F)F)nn1-c1nc(-c2ccco2)cc(C(F)(F)F)n1`, for which the inhibition is 7.56% (inactive). To `O=C(CCc1ccccc1)NNC(=O)COc1ccc(Cl)cc1` belongs 5.54% (inactive). For the compound `CC1(C)S[C@@H]2[C@H](NC(=O)COc3ccccc3)C(=O)N2C1C(=O)OCc1ccccc1` (stereo partly drawn), the inhibition was 97% (active).

For the compound `Nc1nonc1-n1nnc(C(=O)N/N=C/c2cc(Br)ccc2O)c1CSC1=NCCS1`, the inhibition was 107% (active). `O=C(NCCOc1ccccc1F)Nc1ccc(Br)cc1`: the inhibition is -7.4% (inactive). `COc1ccccc1N1CCN(c2ncnc3sc(C)c(-c4ccccc4)c23)CC1`: the inhibition was 35.4% (inactive). As for `O=C1OC(OC(=O)c2ccccc2Br)C(N2CCOCC2)=C1Cl` (stereo not drawn), the inhibition is 35.8% (inactive).

Consider `CC1CC(=O)N(CC(=O)Nc2cccc(Cl)c2)c2ccccc2S1(=O)=O` (stereo not drawn), for which the inhibition was -1.88% (inactive). To `Cc1[nH]n(-c2ccccc2)c(=O)c1CCOC(=O)c1ccc(C(F)(F)F)cc1` belongs 3.86% (inactive). To `COC(=O)c1cc(-c2cccs2)nc2ccccc12` belongs -7.36% (inactive).

Turning to `CCO[C@@H]1OC(C(N)=O)=C[C@H](c2ccc(Br)cc2)[C@H]1CCCO`, the inhibition is 0.82% (inactive).

In the case of `O=C(C1CCCO1)N(c1ccc(F)cc1)C1C=CS(=O)(=O)C1` (stereo not drawn), the inhibition was -0.303% (inactive). To `CN(C)CCn1c2c(c(SCC(=O)Nc3ccccc3C(F)(F)F)nc1=O)CCCC2` belongs -16.8% (inactive). Regarding `Cc1ccc(C(CNC(=O)Nc2cccc(C)c2)N2CCN(C)CC2)cc1` (stereo not drawn), the inhibition was -5.31% (inactive). The value for `CCCCSc1nc2c(c(=O)n1CC)SC(C)C2` (stereo not drawn) was -4.67% (inactive); that for `Cc1cc(-c2ccc(C)c(S(=O)(=O)NC(C)Cc3ccco3)c2)on1` (stereo not drawn) was 2.44% (inactive); that for `Cc1c(CN2CCC(n3nccc3NC(=O)CCc3ccccc3)CC2)cnn1C` was 1.52% (inactive). To `CCOC(=O)c1ccc2c(c1)nc(SCC(=O)NC(C)C)n2CC` belongs -3.36% (inactive). In the case of `O=C(OCc1ccc(-c2ccccc2)cc1)c1cccc(O)c1`, the inhibition was 54.9% (active).

`CC1(c2ccccc2)NC(=O)N(CC(=O)Nc2cc(Cl)ccc2N2CCOCC2)C1=O` (stereo not drawn): the inhibition is -3.7% (inactive).

For the compound `COc1cc2ccccc2cc1C(=O)Nc1ccncc1`, the inhibition was -4.59% (inactive). To `COc1cccc(N2CC(NS(=O)(=O)c3ccc(Cl)cc3)CC2=O)c1` (stereo not drawn) belongs 3.83% (inactive); to `Clc1ccc(C2=CSC3=Nc4cccc5cccc(c45)N23)cc1`, 58.7% (active); to `O=C(NNC1=C(C(=O)C(F)(F)F)CCC1)c1ccncc1`, 18.5% (inactive). To `CN1CCC(CN)(N2CCN(c3ccccc3)CC2)CC1` belongs -3.22% (inactive); to `Cc1ccc2sc(NNC(=O)c3ccc4c(c3)OCCO4)nc2c1C`, 52.7% (active).

Take `CC(C)NC(=S)NN=C1CCCCCCCCCCC1`: the inhibition was 63.8% (active). The value for `Cc1ccc(-c2nn(-c3ccccc3)cc2/C=N/NC(=O)c2ccc3c(c2)OCO3)cc1` was 11.9% (inactive); that for `COc1ccc(CCNC(=O)C(=O)NCC2OCCN2S(=O)(=O)c2cccs2)cc1OC` (stereo not drawn) was -1.24% (inactive); that for `O=C1/C(=C\c2ccccc2Cl)SC(=S)N1CCC(=O)N1CCCc2ccccc21` was -4.28% (inactive). As for `CCn1cc(CCC(=O)NCc2ccc(F)cc2)c2ccccc21`, the inhibition was 0.859% (inactive). To `O=C(/C=C/c1ccc(Cl)cc1)NCCCn1ccnc1` belongs -2.11% (inactive).

Take `O=C(Nc1ccccc1Cl)NC1(C(=O)N2CCOCC2)CCCCC1`: the inhibition is -13% (inactive). On to `O=C(NCC(c1cccs1)N1CCOCC1)c1cc(-c2ccccn2)nc2ccccc12` (stereo not drawn), for which the inhibition is -7.21% (inactive). The value for `CCOC(=O)c1sc(=S)n2c1[nH]c(=O)c1ccc(C(=O)OC)cc12` was 66.6% (active); that for `COc1ccc(-c2cc(-c3ccc(N)cc3)nc(N)c2C#N)cc1OC` was 9.35% (inactive).

Turning to `O=[N+]([O-])c1ccc(NCCCO)c(C(F)(F)F)c1`, the inhibition was 0.29% (inactive). The value for `Cc1ccc(SCc2c(C(=O)N/N=C/c3cccnc3)nnn2-c2nonc2N)cc1` was 3.15% (inactive); that for `CCc1c(O)cc2n(c1=O)-c1ccccc1C2(C)C` was 17.4% (inactive); that for `C/C(=N\Nc1nncc2ccccc12)c1ccc(Cl)c([N+](=O)[O-])c1` was -1.2% (inactive). The value for `CCc1nnc(NC(=O)c2cccc(S(=O)(=O)N(C)c3ccc(OC)cc3)c2)s1` was 4.1% (inactive).

For the compound `CCN1CCN(C(=O)N(Cc2ccc(Cl)cc2)S(=O)(=O)c2ccc(C)cc2)CC1`, the inhibition is -0.707% (inactive).

Regarding `COc1ccc(OC)c(NC(=O)c2ccc3c(c2)CCN3S(C)(=O)=O)c1`, the inhibition was -4.51% (inactive). To `CCOC(=O)CSc1nnc(NC(=O)C2CC(=O)N(c3ccc(F)cc3)C2)s1` (stereo not drawn) belongs 39.8% (inactive). The value for `COc1cccc(CSc2nc3nc(C)cc(C)n3n2)c1` was 3.04% (inactive); that for `Cc1nnc(SCC2=C(C(=O)O)N3C(=O)C(NC(=O)Cn4nc(C)c(Cl)c4C)C3SC2)s1` (stereo not drawn) was 88.3% (active); that for `O=C(c1cc2ccccc2o1)N1CCN(c2cccc(C(F)(F)F)c2)CC1` was 0.601% (inactive). The value for `O=C(C[n+]1ccccc1)N/N=C/c1ccc(O)cc1` was -9.65% (inactive). As to `COc1ccc(S(=O)(=O)NCc2cccnc2)cc1NC(=O)c1ccc(C)cc1`, the inhibition was -12.6% (inactive).

As for `COc1ccc(Cl)cc1NC(=O)CN(C)Cc1ccc(OC)c(OC)c1`, the inhibition is 19.7% (inactive).

Consider `Clc1c(OCCCn2ccnc2)ccc2ccccc12`, for which the inhibition is 5.1% (inactive). For `O=C(CC1CCCCC1)Nc1c2c(nn1-c1ccc(F)cc1)CS(=O)(=O)C2`, the inhibition was -9.45% (inactive). To `CCOC(=O)N/N=C/c1cn(Cc2ccccc2Cl)c2ccccc12` belongs 6.39% (inactive). Consider `Cc1ccc(C)c(N2CCN(C(=O)CCCCCn3c(=S)[nH]c4ccc(N5CCOCC5)cc4c3=O)CC2)c1`, for which the inhibition is 50.8% (active). To `CCCc1cc(=O)[nH]c2nnc(SCC(=O)Nc3nnc(SCC)s3)n12` belongs 15.3% (inactive); to `Cc1nnc(SCC(=O)NC2CCCC2)s1`, -0.971% (inactive); to `COc1ccc(Cl)cc1C(=O)NNC(=S)NC1CCCC1`, -3.8% (inactive). To `COc1cc(NS(=O)(=O)c2ccc(NC(=S)NC(=O)c3ccc(Br)cc3)cc2)ncn1` belongs 16.4% (inactive); to `Cc1cccc([C@@H]2[C@@H]3C(=O)N(C)C(=O)[C@@H]3[C@@H]3C(=O)Nc4ccccc4C(=O)N23)c1`, 1.01% (inactive); to `COc1ccc(-c2cn[nH]c2-c2ccc(OC)cc2)cc1`, 75.3% (active). The value for `CC(C)CN(Cc1c(O)ccc2c(=O)c(-c3ccccc3)coc12)CC(C)C` was 0.595% (inactive). On to `COc1nc(NC2CCCCC2)nc(N2CCCCCC2)n1`, for which the inhibition was 75.9% (active). To `CCOc1cc(NC(=O)CCl)c(OCC)cc1NC(C)=O` belongs -2.78% (inactive); to `S=C1Nc2cc(Cl)ccc2Sc2ccccc21`, 3.58% (inactive); to `NC(=O)c1nnsc1-c1ccc(-c2snnc2C(N)=O)cc1`, 2.07% (inactive). To `CC(C)C1N=C2c3ccccc3N=C(SCC(=O)c3ccc(O)c(O)c3)N2C1=O` (stereo not drawn) belongs 19% (inactive); to `Cc1ccc(-c2csc(NNC(=O)c3ccccc3)n2)cc1`, 55.1% (active); to `Cc1nc(NC(=O)c2cccc(Cl)c2)sc1-c1csc(Nc2cccc(Cl)c2)n1`, 25.6% (inactive).

In the case of `CN(c1ccccc1)S(=O)(=O)c1cc(C(=O)Nc2nc3ccccc3[nH]2)ccc1Cl`, the inhibition is 58.3% (active).

With `COc1cccc2sc(Nc3nc(C)c(C(C)=O)s3)nc12`, the inhibition is 53.7% (active).

On to `CCCCCC(=O)NC(=S)NNC(=O)c1ccc([N+](=O)[O-])cc1`, for which the inhibition was 21.9% (inactive). In the case of `NC(=O)Cn1cc(/C=N\NS(=O)(=O)c2ccccc2)c2ccccc21`, the inhibition is -0.681% (inactive). To `CCOc1cc(/C=C(\C#N)c2nc(-c3cccs3)c(NC(C)=O)s2)ccc1O` belongs 109% (active); to `Cc1cc(Cl)c2oc(C(=O)N(C)C(C)c3ccccn3)c(C)c2c1` (stereo not drawn), 8.03% (inactive).
